{
  "source": "ChEMBL document CHEMBL4513216",
  "about": "“Probing the Open Global Health Chemical Diversity Library for Multistage-Active Starting Points for Next-Generation Antimalarials” (ACS Infect Dis, 2020)",
  "note": "Among all 69,000 compounds or so, about 8,600 (12%) showed an effect of 50% or more. The sample as a whole holds a higher share of strong results than the screen did.",
  "data": [
    {"system": "Plasmodium berghei", "assay": "Screen against P. berghei liver stage (PbLuc), transformed with Luciferase, at 10uM", "assay_type": "functional, HepG2", "details": "tested at 10 uM", "units": {"INHIBITION": "%"}, "values": [
      {"compound": "CC(=O)N1CCCC1c1cc(N2CCN(C3CCCC3)CC2)cc(C)n1", "note": "(centres undefined)", "INHIBITION": 34.5},
      {"compound": "COc1ccc(S(=O)(=O)NCCC(=O)NCc2ccoc2)cc1OC", "INHIBITION": 3.77},
      {"compound": "CCc1nc(CNCC2CCCN2c2cccnn2)cs1", "note": "(centres undefined)", "INHIBITION": 5.8},
      {"compound": "O=C(COCCc1ccccc1)N1CCCC(n2cncn2)C1", "note": "(centres undefined)", "INHIBITION": 7.12},
      {"compound": "CC(C)Cc1cc(C(=O)NCC(O)CN2CCCCCC2)on1", "note": "(centres undefined)", "INHIBITION": -8.47},
      {"compound": "Cc1nc(NC(=O)c2c3c(nn2C2CCS(=O)(=O)C2)CCC3)sc1C", "note": "(centres undefined)", "INHIBITION": -14.9},
      {"compound": "O=C(CNCCn1cccn1)NCC1(c2ccccc2)CCC1", "INHIBITION": 72.8},
      {"compound": "CCc1c(C)nc(N)nc1N1CCCC(c2nc(CCOC)no2)C1", "note": "(centres undefined)", "INHIBITION": 68.6},
      {"compound": "CC(C)Nc1nc(-c2ccccc2)nc2c1CCN(C(=O)C1CC1)CC2", "INHIBITION": 73.8},
      {"compound": "COc1ccc(C2SC(C)=Nc3c2c(=O)[nH]n3C2CCCC2)cc1O", "note": "(centres undefined)", "INHIBITION": -6.09},
      {"compound": "Cc1cccc(CN2CCC3(CCN(c4cccnc4)C3=O)C2)n1", "note": "(centres undefined)", "INHIBITION": 58.8},
      {"compound": "CNS(=O)(=O)c1ccc(CCC(=O)NCc2cccc(OC)c2)cc1", "INHIBITION": -74.6},
      {"compound": "Cc1ccc(C(=O)N(C)S(C)(=O)=O)cc1Cl", "INHIBITION": 61.9},
      {"compound": "Cc1nc2ccccc2c(=O)n1CCC(=O)N1CCCCCC1", "INHIBITION": 1.05},
      {"compound": "CN1CC[C@H](c2ccccc2)[C@@H]2[C@H]1CCCCN2C(=O)c1cnccn1", "INHIBITION": 57.4},
      {"compound": "CC1=C(C#N)C(=O)NC(=O)/C1=C\\c1c(C)[nH]n(-c2ccc(C)cc2)c1=O", "INHIBITION": 47.1},
      {"compound": "COCCc1noc(CN(C)c2nc(C)nc(C)c2C)n1", "INHIBITION": 47.6},
      {"compound": "CC(C)N1CCC2(CCCN(c3nccc(C(F)(F)F)n3)C2)CC1", "INHIBITION": -12.2},
      {"compound": "COc1ccc(-c2csc(N)c2C#N)cc1OC", "INHIBITION": 1.58},
      {"compound": "CC(C)N1CCC(Nc2ccn(CCC#N)n2)C1=O", "note": "(centres undefined)", "INHIBITION": 63.3},
      {"compound": "Cc1ccc(OCC2CCCN(C(=O)CN3CCOCC3)C2)cc1", "note": "(centres undefined)", "INHIBITION": 56.5},
      {"compound": "OCC1(Cc2ccc(Cl)cc2)CCN(Cc2ccccc2O)CC1", "INHIBITION": 14.6},
      {"compound": "COCc1noc(-c2ccc(N3CCC[C@H]3CO)nc2)n1", "INHIBITION": 75.7},
      {"compound": "CCOc1cc(CNCC2CN(C3CC3)CCO2)ccc1OC", "note": "(centres undefined)", "INHIBITION": 22.3},
      {"compound": "Cc1ccccc1C1CCCN1Cc1nc2c(cnn2C)c(=O)[nH]1", "note": "(centres undefined)", "INHIBITION": -52.5},
      {"compound": "Cc1ccc(NCc2cc(C#N)ccc2F)cc1-n1nnnc1C", "INHIBITION": -3.83},
      {"compound": "COCCN1CCN(Cc2ccc(OCc3nccn3C)cc2)CC1", "INHIBITION": -3.7},
      {"compound": "CCc1nc2n(n1)CC(NCc1nc(Cc3ccccc3)no1)CC2", "note": "(centres undefined)", "INHIBITION": 19.6},
      {"compound": "CS(=O)(=O)N1CCC(c2nnc3ccc(C(=O)N4CCCC4)cn23)C1", "note": "(centres undefined)", "INHIBITION": 40.4},
      {"compound": "CCCC(=O)Nc1cc2c(cc1OC)NC(=O)CC2c1ccc(CC)o1", "note": "(centres undefined)", "INHIBITION": 49.6},
      {"compound": "Cc1ccc(N2CCc3ncc(CNc4ccccn4)n3CC2)nn1", "INHIBITION": 18.4},
      {"compound": "Cc1noc([C@H]2C[C@H]3OCC[C@H]3N(Cc3scnc3C)C2)n1", "INHIBITION": 0.777},
      {"compound": "Cc1ccc(C)c(OCCN2CCC(N3CCNC3=O)CC2)c1", "INHIBITION": 38.1},
      {"compound": "C[C@H](NC(=O)c1cccc(CCC(C)(C)O)c1)C(N)=O", "INHIBITION": 10.3},
      {"compound": "COC(C)(C)CC(C)NCc1cc(-c2ccco2)on1", "note": "(centres undefined)", "INHIBITION": 29.2},
      {"compound": "COc1ccc(CC(=O)N2CC[C@@H]3NC(=O)CC[C@@H]32)cc1", "INHIBITION": -6.46},
      {"compound": "CNCC(=O)N1CC(c2cc(Nc3ncccn3)nc(C)n2)C1", "INHIBITION": 29.6},
      {"compound": "Clc1cccc(OCCCN2CCOC(Cn3cncn3)C2)c1", "note": "(centres undefined)", "INHIBITION": 14.1},
      {"compound": "COCC(NC(=O)c1cc(C)n(C)n1)c1cccc(C(F)(F)F)c1", "note": "(centres undefined)", "INHIBITION": -0.532},
      {"compound": "CC(C)CCN1CCCC12Cc1ccccc1CNC2=O", "note": "(centres undefined)", "INHIBITION": 14.3},
      {"compound": "Cc1cc(C(=O)N2CCCC2)ccc1NCC(=O)N1CCCCC1C", "note": "(centres undefined)", "INHIBITION": 37.3},
      {"compound": "CCc1nc(NCCn2cccn2)c2c(n1)c(C)nn2C", "INHIBITION": 19.3},
      {"compound": "CC(=O)NC(=O)C1(CCCc2ccncc2)CCN1", "note": "(centres undefined)", "INHIBITION": 12.3},
      {"compound": "O=C(NC1CC1)c1cc(Sc2ncccn2)ccn1", "INHIBITION": -17.1},
      {"compound": "COc1c(NC(=O)N(C)CCOc2ccccc2)c(C)nn1C", "INHIBITION": -24.6},
      {"compound": "Cc1cccnc1NCCNC(=O)C1CCN(C(=O)N(C)C)CC1", "INHIBITION": 50.2},
      {"compound": "COc1nccc(C(F)(F)F)c1C(=O)O", "INHIBITION": 4.12},
      {"compound": "COc1ccc(OCc2cc(C(=O)N3CCCCO3)n[nH]2)c(Cl)c1", "INHIBITION": -9.42},
      {"compound": "CCN(Cc1ccc(C)o1)C(=O)C(C)n1ccnc1C(C)C", "note": "(centres undefined)", "INHIBITION": 13},
      {"compound": "O=C(CN(Cc1cccs1)c1ccc(F)cc1)NC1CCOCC1", "INHIBITION": 37.6},
      {"compound": "CC(=O)NCCNC(=O)CN1CCCC(Cn2cncn2)C1", "note": "(centres undefined)", "INHIBITION": 29.7},
      {"compound": "CNC(=O)C1(C)CN(Cc2cn(C)c3ccc(F)cc23)CCO1", "note": "(centres undefined)", "INHIBITION": 3.48},
      {"compound": "CC(C)c1nc(CN(C)C(=O)c2ccc(CN3CCCCC3)cc2)cs1", "INHIBITION": 65.3},
      {"compound": "O=C1CO[C@H]2CN(C3CCOCC3)C[C@H]2N1Cc1ccncc1", "INHIBITION": 22.2},
      {"compound": "Cc1noc2ncc(S(=O)(=O)N3CCCC(C)(C)CC3)cc12", "INHIBITION": 36.1},
      {"compound": "CO[C@@H]1CCN(Cc2ccc(C)o2)[C@H]1Cc1ccccc1", "INHIBITION": 3.88},
      {"compound": "O=C(c1ccc(F)cc1)N1C[C@H]2CCC[C@@]2(COCc2ccccn2)C1", "INHIBITION": 40.9},
      {"compound": "CC(O)CN1CCN(C(=O)c2ccc(N3CCCC3)nn2)CC1", "note": "(centres undefined)", "INHIBITION": -43.5},
      {"compound": "Cc1ccc(CN2CCOC3(CCN(C(=O)C4CC=CC4)CC3)C2)cc1", "INHIBITION": 55.6},
      {"compound": "Cn1c(=NC(=O)CSCC(=O)Nc2nccs2)sc2ccccc21", "INHIBITION": 32.8},
      {"compound": "CC1CN(CC(=O)Nc2nccs2)CCN1Cc1nccn1C", "note": "(centres undefined)", "INHIBITION": 26.675},
      {"compound": "c1cc(CNCC2CNc3ccnn3C2)cc(N2CCOCC2)n1", "note": "(centres undefined)", "INHIBITION": 62.1},
      {"compound": "Cc1cc2n(n1)CC(CNCc1ccc(N3CCOCC3)nc1)CN2", "note": "(centres undefined)", "INHIBITION": -2.143},
      {"compound": "FC(F)(F)C1CCCn2c(CNCc3ccco3)nnc21", "note": "(centres undefined)", "INHIBITION": 45.3},
      {"compound": "FC(F)(F)c1cc(C2CCNCC2)nc(-c2ccsc2)n1", "INHIBITION": 1.62},
      {"compound": "CC(C)(Oc1ccc(C(N)=O)cc1)C(=O)N(CCC#N)CC1CCCO1", "note": "(centres undefined)", "INHIBITION": 28.3},
      {"compound": "CCCn1ncc2c(C(=O)Nc3n[nH]c(SC)n3)cc(C3CC3)nc21", "INHIBITION": 53},
      {"compound": "CCOCC1CC2(CCN(C(=O)c3ccccn3)CC2)CO1", "note": "(centres undefined)", "INHIBITION": 32.4},
      {"compound": "Cc1nc(N2CCCN(c3ncccn3)CC2)c2cnn(C)c2n1", "INHIBITION": -9.29}
    ]}
  ]
}
